We go through 61 compounds from PubChem BioAssay AID504850 (National Center for Advancing Translational Sciences (NCATS), 2011).

The whole screen tested about 2,300 compounds, of which about 1,200 (52%) were called active. About 34% were inconclusive and are not listed. Calls follow the shape of the dose curve; as a rule, active = well fitted inhibition curve with a large enough effect; inconclusive = small, poorly fitted or top-dose-only effect, or effect the other way; inactive = no such curve, though single readings can be large or run the other way. So high a share suggests a set chosen from earlier hits. The list shows a part of the results.
Potency is read from the fitted curve at half-maximal effect.

The assay can be described thus: Confirmation screen for delayed death inhibitors of the malarial parasite plastid, 48 hour incubation. Also: nearly all actives have a fitted effect of over 65% in size. Conditions: P. falciparum-infected erythrocytes, luciferase growth; series mostly up to 28.7 µM. The gist of the method:
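Erythrocytes infected with luciferase-expressing P. falciparum (2% hematocrit, 0.1% parasitemia) incubated with compounds 48 hours at 37 C, 5% CO2, in RPMI/Albumax. Growth inhibition scored as reduced luminescence after detection reagent.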
On to `Cc1cc(C)n2nc(SCC(=O)N3CCN(c4ccc(F)cc4)CC3)nc2n1`, for which the Potency is 12.6 µM (active).

`CCCOc1ccccc1/C=C1\SC(N2CCCCC2)=NC1=O`: the Potency is 11.2 µM (active).

As for `O=C(Nc1ccccc1F)c1ccc(CN2CCN(c3ccccc3)CC2)cc1`, the Potency entry was “inactive”.

Turning to `Cn1c(CCN2CCCC2)nc2cc(NS(=O)(=O)c3ccc(Cl)cc3)ccc21`, the Potency was 11.2 µM (active).

For `O=C1c2cc([N+](=O)[O-])cc3cc([N+](=O)[O-])cc(c23)C(=O)N1c1ccccn1`, the Potency was 14.1 µM (active).

Turning to `O=C(c1ccc2c(c1)N(Cc1cccc(Cl)c1)C(=O)c1ccccc1S2(=O)=O)N1CCN(c2ccccn2)CC1`, the Potency is 3.98 µM (active).

Turning to `Cc1sc2nc(C3CC3)nc(SCC(=O)N3c4ccccc4CC3C)c2c1C` (stereo unspecified), the Potency was 14.1 µM (active).

As to `COC(=O)CSc1nc2c(c(-c3ccco3)c1C#N)CCCC2`, the Potency was 12.6 µM (active).

Turning to `CCN(CC)CCn1c2c(c(SCC(=O)Nc3nc4ccccc4s3)nc1=O)CCCC2`, the Potency was 7.08 µM (active).

On to `COC(=O)C1=C(C)N(CC2CC2)C(=NCc2cc(OC)c(OC)c(OC)c2)N[C@H]1c1ccccc1`, for which the Potency was 12.6 µM (active).

`COCCNCC(=O)NC12CC3CC(CC(C3)C1)C2`: the Potency entry was “inactive”.

Turning to `O=C(CCN1CCN(c2ccc(F)cc2)CC1)Nc1ccccc1F`, the Potency result was “inactive”.

Take `O=C(CSc1nnc(COc2ccccc2)n1-c1ccccc1)c1cccs1`: the Potency was 14.1 µM (active).

Take `CCC(C)[C@H](NC(=O)NCCCOC(C)C)C(=O)OC` (stereo partly specified): the Potency entry was “inactive”.

With `COc1ccc(Cl)cc1NC(=O)C(=O)NCc1ccncc1`, the Potency result was “inactive”.

As to `CCCCN(CCCC)CC(O)c1cc(Cl)cc2c1-c1ccc(Cl)cc1/C2=C/c1ccc(Cl)cc1` (stereo unspecified), the Potency is 0.0562 µM (active).

As for `Cc1ccc(-n2c(-c3ccc(Cl)cc3)c[n+]3c2CCC3)cc1`, the Potency is 0.355 µM (active).

In the case of `CCOc1ccccc1NC(=S)N1CCN(c2cccc(OC)c2)CC1`, the Potency entry was “inactive”.

Consider `Cc1nc(-c2ccc(S(=O)(=O)N3CCCN(CCc4ccccc4)CC3)s2)cs1`, for which the Potency was 10 µM (active).

`COc1ccc(Nc2nnc(-c3ccc(C)cc3)c3ccccc23)cc1C(=O)N1CCCCC1`: the Potency is 2.51 µM (active).

In the case of `COc1ccc(CCNC(=O)C(=O)NCC2OCCN2S(=O)(=O)c2ccc3c(c2)OCCO3)cc1OC` (stereo unspecified), the Potency was 11.2 µM (active).

`O=Nc1c(-c2c(O)[nH]c3cc(Br)ccc23)[nH]c2ccccc12`: the Potency was 7.08 µM (active).

Take `COc1ccccc1N(Cc1ccccc1)S(=O)(=O)c1cccc(C(=O)Nc2cc(C)ccn2)c1`: the Potency was 11.2 µM (active).

`Cc1ccc(C(=O)Nc2ccccc2SCC2CSc3nc4ccccc4c(=O)n32)cc1` (stereo unspecified): the Potency is 11.2 µM (active).

Turning to `CC(CN1CCC(n2nccc2NC(=O)c2ccccc2Cl)CC1)c1ccccc1` (stereo unspecified), the Potency is 15.8 µM (active).

Turning to `COc1ccc(C2c3c(ncn(CCN4CCOCC4)c3=N)Oc3ccc4ccccc4c32)cc1OC` (stereo unspecified), the Potency was 4.47 µM (active).

Turning to `C=CCNC(=O)c1onc(CSc2cc(C)cc(C)c2)c1C(=O)O`, the Potency result was “inactive”.

`Cc1ccc(-n2nc3c(=O)n(CCCC(=O)NCc4ccco4)nc(C)c3c2C)cc1`: the Potency was 6.31 µM (active).

Regarding `CCc1nc(SCC(=O)N2c3ccccc3CC2C)c2c(C)c(C)sc2n1` (stereo unspecified), the Potency is 11.2 µM (active).

Take `CN(C)c1ccc(NC(=S)NC23CC4CC(CC(C4)C2)C3)cc1`: the Potency is 12.6 µM (active).

As for `C=C1C(=O)O[C@@H]2[C@H]1CC[C@H](C)[C@]1(O)CCC(=O)[C@@]21C`, the Potency is 12.6 µM (active).

As for `CCC(C)[C@@H](NC(=O)OC(C)(C)C)c1nnc(S(=O)(=O)Cc2cccc(C)c2)o1` (stereo partly specified), the Potency is 14.1 µM (active).

Take `CCCCC1(c2ccc(F)cc2)NC(=O)N(CC(=O)N2CCN(C(=O)c3ccco3)CC2)C1=O` (stereo unspecified): the Potency is 14.1 µM (active).

For the compound `CC(C)C(=O)N1CCN(c2ccc(NC(=O)c3ccco3)cc2Cl)CC1`, the Potency was 7.94 µM (active).

With `CN(CCCN1CCOCC1)C(=O)c1ccc2nc(Cc3cccc(Cl)c3)oc2c1`, the Potency is 14.1 µM (active).

Turning to `O=C(O)c1ccccc1NS(=O)(=O)c1cccc(-n2sc3ccccc3c2=O)c1`, the Potency was 15.8 µM (active).

On to `O=C(/C=C/c1cccs1)Nc1sc2c(c1C(=O)O)CCCC2`, for which the Potency entry is “inactive”.

With `COc1ccc(C(=O)NCC(=O)N/N=C(C)\C=C\c2ccccc2)cc1OC`, the Potency entry was “inactive”.

Consider `O=C(O)c1ccc(/C=N/NC(=O)c2ccc3c(c2)OCCO3)cc1`, for which the Potency entry was “inactive”.

Turning to `COc1ccc(C)cc1N(CC(=O)Nc1ccc(S(=O)(=O)N2CCCC2)cc1)S(C)(=O)=O`, the Potency is 15.8 µM (active).

Consider `O=C(CSc1nc(-c2ccco2)cc(C(F)(F)F)n1)Nc1ccccc1C(F)(F)F`, for which the Potency was 14.1 µM (active).

Take `O=S1(=O)Nc2c(ccc3cccnc23)-c2ccccc21`: the Potency was 1.78 µM (active).

On to `COc1ccc2c(c1)c(CC(=O)Nc1nnc(C3CC3)s1)c(C)n2C(=O)c1ccc(Cl)cc1`, for which the Potency is 14.1 µM (active).

Consider `O=C(CSc1nc2c(sc3ccccc32)c(=O)n1-c1ccccc1)NCc1ccco1`, for which the Potency is 11.2 µM (active).

In the case of `CC(C)(C)C(=O)/C(=C\c1cccc([N+](=O)[O-])c1)n1cncn1`, the Potency is 14.1 µM (active).

For `N#Cc1cc(C(=O)c2cc(Cl)ccc2O)cn(-c2ccccc2)c1=O`, the Potency was 14.1 µM (active).

Take `N#C/C(=C\c1ccc(-c2ccc(C(=O)O)cc2)o1)C(=O)Nc1ccc(F)cc1`: the Potency is 14.1 µM (active).

As for `Cc1cccc2c1NC(=O)/C2=C\C(=O)c1cccs1`, the Potency entry was “inactive”.

In the case of `Cc1ccc(NC(=O)COc2ccccc2C#N)cc1S(=O)(=O)N1CCCCCC1`, the Potency was 14.1 µM (active).

In the case of `O=C(CSc1nc(-c2ccccc2)cs1)Nc1cccc([N+](=O)[O-])c1`, the Potency entry was “inactive”.

For `Cc1cc(C)c(OCC(O)CNC(C)(C)C)c(C)c1` (stereo unspecified), the Potency was 11.2 µM (active).

Turning to `CCCCCNc1nc2sc3c(c2c(=O)n1-c1cccc(Cl)c1)CCN(C)C3`, the Potency is 7.08 µM (active).

Take `CCCCN(CCCNC(=O)C1CCN(C(=O)c2cc3sccc3n2C)CC1)Cc1ccccc1`: the Potency was 5.62 µM (active).

On to `O=C(CSc1c2c(nc3ccccc13)CCCC2)NCc1ccco1`, for which the Potency result is “inactive”.

`O=S(=O)(c1cnc[nH]1)N1CCN(C(c2ccc(F)cc2)c2ccc(F)cc2)CC1`: the Potency was 11.2 µM (active).

As for `C=C1C(=O)O[C@@H]2C[C@@H](C)[C@@H]3C=CC(=O)[C@@]3(C)[C@@H](OC(C)=O)[C@H]12`, the Potency was 1.58 µM (active).

Consider `Cn1nccc1C(=O)N1CCc2c([nH]c3ccccc23)C1c1ccc(F)cc1` (stereo unspecified), for which the Potency was 7.94 µM (active).

Consider `O=C1C(=O)c2ccccc2C(O)=C1C1CCC(c2ccc(Cl)cc2)CC1` (stereo unspecified), for which the Potency is 0.02 µM (active).

Turning to `Cc1c(Cc2ccccc2)c(=O)oc2cc(OC(C)C(=O)NCC3CCC(C(=O)O)CC3)c(Cl)cc12` (stereo unspecified), the Potency was 12.6 µM (active).

With `CCN(Cc1ccccc1)C(=O)CSc1ncn[nH]1`, the Potency result was “inactive”.

Turning to `Fc1ccc(Nc2nc(N3CCOCC3)nc(N3CCOCC3)n2)cc1`, the Potency was 14.1 µM (active).
